Measured values: PubChem BioAssay (NCI)
The panel holds about 83,000 compounds, 20% with a hit somewhere; the sample as a whole holds those more often.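 96-well plates, one dose, 48 hours. Percent growth reported; active if below 10.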 Values without a mark were called inactive. Active and inactive are the calls of the source.

Legend:
Assay in all cases: NCI-60 one-dose screen, 48 h (100 = growth as untreated, 0 = no growth, -100 = all killed)
Conditions in all cases: 10 µM unless noted
T-47D breast = tested on: T-47D breast
BT-549 breast = tested on: BT-549 breast
MDA-MB-435 melanoma = tested on: MDA-MB-435 melanoma
SW-620 colon = tested on: SW-620 colon
MCF7 breast = tested on: MCF7 breast
HCT-116 colon = tested on: HCT-116 colon
HCC-2998 colon = tested on: HCC-2998 colon
KM12 colon = tested on: KM12 colon

| SMILES | growth (T-47D breast) | growth (BT-549 breast) | growth (MDA-MB-435 melanoma) | growth (SW-620 colon) | growth (MCF7 breast) | growth (HCT-116 colon) | growth (HCC-2998 colon) | growth (KM12 colon) |
| --- | --- | --- | --- | --- | --- | --- | --- | --- |
| CCCCCc1nc2c(c3c1CCCC3)CCCC2 | 71.9% | 115% | 99.7% | 89.9% | 66.9% | 48.8% | 87.8% | 88.3% |
| O=C(NC(Cc1nnc2n(Cc3ccccc3)c(=O)c3c4c(sc3n12)CCCC4)c1ccc(Cl)cc1)c1ccccc1 (stereo unspecified) | 85.3% | 107% | 56.8% | 73.1% | 84.9% | 87.1% | 68.5% | 98.7% |
| O=C(c1ccccc1)c1c(/C=C/c2ccccc2)nc2ccccc2c1/C=C/c1ccc(Br)cc1 | 95.4% | 111% | 99.7% | 98.3% | 82.7% | 87.8% | 115% | 98.7% |
| CCN1CCN(c2cc(C)nc(NCc3cc(Nc4ccnc5cc(Cl)ccc45)ccc3F)n2)CC1 | -17.7% (active) | 98.6% | 50.7% | 40.8% | 6.99% (active) | 11.8% | 28% | 82.7% |
| N#Cc1nc2c(S(=O)(=O)c3ccc(Cl)cc3)c(N)n(Nc3cccc(Cl)c3)c2nc1C#N | 53.5% | 47.8% | 53% | 35.9% | 58.5% | 32.9% | 82.3% | 64.3% |
| N/C(=N\c1nc2ccccc2s1)NC(=O)Nc1cccc(Cl)c1 | 42.6% | 42.8% | 1.08% (active) | 31.9% | 21.2% | 16% | 73% | 22.9% |
| CCOP(=O)(OCC)C1CP(=O)(c2ccccc2)CC(C)=C1Cl (stereo unspecified) | 102% | 129% | 110% | 105% | 102% | 91.5% | 102% | 109% |
| Cc1ccc(-c2c(-c3ccccc3)c(=O)oc3ccc(C)cc23)cc1 | 84.3% | 108% | 103% | 99.5% | 116% | 72.8% | 90.5% | 92% |
| Cc1nc2ccccc2n1CC1NC(=O)NC1=O (stereo unspecified) | 103% | 107% | 99.8% | 97.6% | 96.2% | 106% | 115% | 102% |
| COc1ccc(NC(=O)c2nc(-c3cc(OC)c(OC)c(OC)c3)n(-c3cccc4ccccc34)n2)cc1OC | 50.3% | 46.3% | 47.4% | 61.5% | 26.2% | 25.9% | 47.4% | 41.3% |
| COC(=O)[C@]12CC[C@@H](C)[C@H](C)[C@@H]1C1=CC[C@@H]3[C@@]4(C)C(C=O)=C[C@@](C)(COC(C)=O)[C@@H]4[C@H](O)C[C@@]3(C)[C@]1(C)CC2 | -18.5% (active) | -19.8% (active) | -24.3% (active) | -59.4% (active) | -11.7% (active) | -76.8% (active) | -71% (active) | -27.5% (active) |
| CC/C=C/C/C=C/C/C=C/C/C=C/C/C=C/C/C=C/CCC(=O)Nc1ccn([C@@H]2O[C@H](CO)[C@@H](O)C2(F)F)c(=O)n1 | 28.9% | 29.8% | 36.9% | 30.8% | 14.3% | 12.1% | 55.1% | 43.5% |
| O=C1/C(=C\c2cccnc2)SC(=S)N1CCc1ccc(O)cc1 | 37.6% | 72.2% | 22.4% | 44.4% | 30.3% | 15% | 72.1% | -3.09% (active) |
| COc1cccc(-c2nc3sccn3c2-c2ccnc(NCCNS(=O)(=O)c3cccc(Cl)c3)c2)c1 | 1.84% (active) | 18.3% | 59.7% | 66.5% | 43.2% | 40% | 64.2% | 42.8% |
| COC(=O)c1ccc(C2Nc3ccc(S(=O)(=O)Nc4ccc(C)c(C)c4)cc3C3OCCC23)cc1 (stereo unspecified) | 51.1% | 84.7% | 94.7% | 78.5% | 43.1% | 62.1% | 111% | 78.1% |
| CN(C)CC1=NC2SC=C(c3ccccc3)C2C(=O)N1CC#N (stereo unspecified) | 86.8% | 118% | 95.3% | 104% | 121% | 103% | 97.5% | 101% |

| SMILES | growth (T-47D breast) | growth (BT-549 breast) | growth (MDA-MB-435 melanoma) | growth (SW-620 colon) | growth (MCF7 breast) | growth (HCT-116 colon) | growth (HCC-2998 colon) | growth (KM12 colon) |
| --- | --- | --- | --- | --- | --- | --- | --- | --- |
| Cc1ccc(/C=C2\C(=O)N(C)c3ccc(S(=O)(=O)Nc4ccc(C(C)(C)C)cc4)cc32)s1 | 55% | 87.4% | 69.1% | 50.4% | 54.6% | 37.2% | 85% | 59.9% |
| O=[N+]([O-])c1ccc(C2CC(c3ccccc3)=Nc3ccccc3S2)cc1 (stereo unspecified) | 70.9% | 95% | 103% | 79.4% | 32.6% | 36.2% | 103% | 73.6% |
| NC(=S)Nc1cccc(O)c1 | 106% | 78.8% | 98.6% | 99.8% | 98.8% | 91.6% | 96.7% | 106% |
| C#CCOc1nc(C)cc(C)c1C#N | 96.2% | 106% | 99.9% | 96.5% | 95.5% | 99.4% | 103% | 102% |
| COc1cccc(-c2nn(-c3ccccc3)cc2-c2ccnc(NCCCNC(=O)c3ccccc3)c2)c1 | 4.22% (active) | 14% | 5.43% (active) | 39.7% | 33.4% | 36% | 52.3% | 33.6% |
| N=C(N)c1ccc(-c2ccc(-c3cncc4ccccc34)s2)s1 | -58.3% (active) | 36.9% | -91.2% (active) | -68.4% (active) | -68.7% (active) | -84.4% (active) | -78.3% (active) | -78.8% (active) |
| Cc1ccc(Cl)c(NS(=O)(=O)c2ccc(-c3cnc(C4CC4)o3)cc2)c1 | 45% | 34.5% | -59.6% (active) | 18.6% | 12.4% | 13.8% | 26.8% | 16.5% |
| COC(=O)/C=C1\S/C(=N\NS(=O)(=O)c2ccc(C)cc2)N(c2ccccc2)C1=O | 99.2% | 115% | 102% | 106% | 94.5% | 103% | 121% | 101% |
| CC(C)(C)c1ccc(/C=C/C(=O)Nc2ccc(O)cc2)cc1 | 64.4% | 66.6% | 50.9% | 71% | 60.9% | 68.1% | 97% | 36.5% |
| C=C1C(=O)O[C@H]2[C@H]1CC/C(COC(=O)C(=O)c1c[nH]c3ccc(OC)cc13)=C\CC[C@@]1(C)O[C@@H]21 | -54.5% (active) | -63.7% (active) | -85.3% (active) | -61.4% (active) | -30.1% (active) | -97.3% (active) | -81.9% (active) | -71.2% (active) |
| C=CCSc1nc2ccccc2cc1/C=N/O | 67.6% | 85.6% | 95.1% | 87% | 78% | 78.8% | 93.9% | 89.5% |
| CC(=O)c1ccc(NCC(=O)Nc2ccccn2)cc1 | 94.6% | 104% | 104% | 102% | 86.9% | 101% | 110% | 99% |
| Nc1ccc2c(c1)c(N)nn2C(=O)Nc1ccc(Cc2ccccc2)cc1 | 60.4% | 86.4% | 68.9% | 93.4% | 64.3% | 52.5% | 36.9% | 65.3% |
| N#CC1=C(/N=C/c2ccccc2)Oc2c(ccc3ccccc23)C1c1ccccc1 (stereo unspecified) | 49.8% | 4.18% (active) | -42.1% (active) | 23.9% | 14.6% | 8.77% (active) | -12.2% (active) | 19.2% |
| O=C(O)c1ccc2c(c1)CCC2 | 106% | 96.6% | 115% | 108% | 100% | 105% | 115% | 113% |
| COc1cc(-c2nc(N3CCN(C)CC3)c3ccccc3n2)cc(OC)c1OC | 65.3% | 84.7% | 0% (active) | 53.3% | 29.5% | 31.9% | 88.4% | 53.4% |
